Screening results: PubChem, The Scripps Research Institute Molecular Screening Center
The list is not random: actives were taken first. Their share in the collection is about 3.5%.
FBW7 activator: FBW7 E3 ligase activators, primary screen, biochemical, AlphaScreen, human | F-box/WD repeat-containing protein 7 (Homo sapiens), Q969H0 | AlphaScreen FBW7–phospho-cyclin E peptide binding, activator screen | normalized activity (activation), % at 26.1 µM | 650,000 tested, 0.13% active | AID 1259310, 2017; in the data active means normalized activity above about 1.9%;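 further: purified mutant Fbw7 with reduced substrate affinity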
MITF inh: MITF inhibitors, primary screen, biochemical, AlphaScreen, human. AlphaScreen MITF homodimerization, bead proximity signal. inhibition, % at 2.6 µM. 650,000 tested, 0.91% active. AID 1259374, 2018; in the data active means inhibition above about 50%
Target sequence (O75030 whole entry, looked up): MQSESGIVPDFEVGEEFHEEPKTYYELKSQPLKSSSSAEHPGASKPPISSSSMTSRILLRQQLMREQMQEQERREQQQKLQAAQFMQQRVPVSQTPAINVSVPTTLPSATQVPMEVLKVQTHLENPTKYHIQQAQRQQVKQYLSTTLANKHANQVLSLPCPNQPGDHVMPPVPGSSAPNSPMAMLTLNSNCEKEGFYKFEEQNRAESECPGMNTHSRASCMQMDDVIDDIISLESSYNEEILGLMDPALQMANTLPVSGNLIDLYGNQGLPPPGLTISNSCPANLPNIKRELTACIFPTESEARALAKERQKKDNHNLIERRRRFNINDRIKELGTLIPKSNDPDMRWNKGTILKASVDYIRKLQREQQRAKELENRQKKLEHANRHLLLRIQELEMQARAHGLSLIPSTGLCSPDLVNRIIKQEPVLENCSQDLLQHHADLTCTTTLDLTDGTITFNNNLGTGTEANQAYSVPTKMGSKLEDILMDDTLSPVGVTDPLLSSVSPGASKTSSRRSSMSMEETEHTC
TEAD-YAP inh: TEAD-YAP interaction inhibition, primary screen, TEAD-YAP interaction inhibitor project, luminescence, HEK-TIYL cells; TEAD-Gal4/YAP UAS-luciferase luminescence; 640,000 tested, 1.4% active; AID 1259422, 2018; inhibition, % at 9.12 µM; in the data active means inhibition above about 32%
GPR151 activ: activators of human GPR151, primary screen, cell-based, PathHunter beta-arrestin, luminescence; activation, % at 11.2 µM; AID 1508602, 2020; PathHunter beta-arrestin GPR151 cells; 650,000 tested, 1% active; in the data active means activation above about 4.9%
MITF inh conf: MITF inhibitors, retest of hits, confirmation, biochemical, AlphaScreen, triplicate; AID 1259372, 2018; inhibition, % at 2.6 µM; AlphaScreen MITF homodimerization, biotin/His-MITF beads; shares compounds with MITF inh; 4,700 tested, 16% active;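 active means inhibition above a cutoff derived from the DMSO control wells, cut at about 28% in these data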;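 further: inhibitors lower the bead chemiluminescence by keeping MITF from dimerizing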
AlphaScreen DR: AlphaScreen optical interference compounds, dose response, counter-screen, biochemical, HTS; IC50, µM; 480 tested, 6% active; AID 1259373, 2018; AlphaScreen optical interference counterscreen, cell-free; shares compounds with MITF inh; call rule not given here
AS interf ctr: AlphaScreen optical interference compounds, counter-screen for MITF inhibitor project, biochemical, triplicate; shares compounds with MITF inh; LysRS AlphaScreen counterscreen, signal interference; inhibition, % at 2.6 µM; 4,700 tested, 7.6% active; AID 1259376, 2018;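 active means inhibition above a cutoff derived from the DMSO control wells, cut at about 30% in these data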
A number is an active result; i = inactive; nt = not tested or not shown; ! = a repeat was not active.

SMILES	FBW7 activator	MITF inh	TEAD-YAP inh	GPR151 activ	MITF inh conf	AS interf ctr	others
COc1ccc(-c2ccc(C)c(NC(=O)c3c(OC)cccc3OC)c2)nn1	i	i	i	i	nt	nt
O=C(CCc1nnc(Cc2c[nH]c3ccccc23)o1)N(CCO)Cc1ccccc1	i	i	i	i	nt	nt
Cc1cc(/C=C2/C=CC(=O)O2)oc1C	i	75	i	i	72	i	AlphaScreen DR=i
Clc1ccc(SCCOCCN2CCNCC2)cc1	i	59.0	i	i	i	i
COc1cc(CN(C)CCN(C)C)cc(OC)c1O	i	55	i	i	i	i
CN(C)c1ccc(O)c2c1C[C@H]1C[C@H]3[C@H](N(C)C)C(=O)C(C(N)=O)=C(O)[C@@]3(O)C(=O)C1=C2O	i	73.1!	i	i	64.4	i	AlphaScreen DR=i
CSc1cccc(NC(=O)C2C3C=CC4(O3)C2C(=O)N(C2CCCCCC2)C4C(=O)NC2CCCCC2)c1 (stereo not drawn)	i	i	i	i	nt	nt
Nc1cc2c3c(cc(N)cc3c1)C(=O)N(O)C2=O	i	106.4	i	i	111.0	94.2
Cc1cccc(NCc2ccc(O)c3ncccc23)n1	i	74	i	i	53	91
CC1C2C=CC(C2=C2CCCC2)C1C(=O)N(C=O)Cc1ccccc1 (stereo not drawn)	i	i	i	i	nt	nt
Cc1ccc(Cl)cc1N1CCN(C(=S)NCCN2CCOCC2)CC1	i	51	i	i	i	i
COc1ccc(OC)c(CN2CCN(c3ccccn3)CC2)c1	i	i	i	i	nt	nt
O=C(/C=C/c1cccs1)N1CCC(Cn2cnc3ccccc32)CC1	i	65	i	i	i	i
O=c1cc(O)c2sc(NCc3ccccc3)nc2[nH]1	i	i	i	i	nt	nt
Cc1ncc(CO)c(/C=N/NC(=S)Nc2cccc(Cl)c2)c1O	i	i	i	i	nt	nt
O=S(=O)(c1ccc2ccccc2c1)N1CCN(Cc2ccccc2Cl)CC1	i	57.8	i	i	i	i
Cc1cc(/C=C2/C(=N)N3C(=NC2=O)SN=C3S(C)(=O)=O)c(C)n1-c1ccccc1F	i	i	i	i	nt	nt
Cc1ccc(C2CC(=O)C=C(NCCc3ccccc3)C2)cc1 (stereo not drawn)	i	i	i	i	nt	nt
CCCCc1nc2ccccc2c(NC(=O)CN(CCCC)CCCC)c1CCC	i	83.1	i	i	i	i
COc1cc(CN2CCN(Cc3c[nH]c4ccccc34)CC2)cc(OC)c1OC	i	56	i	i	i	i
COc1ccc(CCNC(=O)C2CCN(Cc3nc4ccccc4[nH]3)CC2)cc1	i	79.5	i	i	i	i
C=CCNc1nc(-c2ccccn2)nnc1-c1ccccc1	i	70	i	i	69	100
O=C(CN1CCN(CC(=O)c2ccco2)CC1)Nc1ccc2c(c1)OCCO2	i	69	i	i	i	i
COC(=O)CN1CCN(Cc2nc3ccccc3[nH]2)CC1	i	51.8	i	i	i	i
OC(CNNc1c(F)c(F)cc(F)c1F)COc1ccccc1 (stereo not drawn)	i	58	i	i	i	i
SMILES	FBW7 activator	MITF inh	TEAD-YAP inh	GPR151 activ	MITF inh conf	AS interf ctr	others
O=C(Nc1nnc(COc2ccc(Cl)cc2)s1)c1cc(S(=O)(=O)N2CCOCC2)ccc1Cl	i	i	i	i	nt	nt
COc1ccc(CNC(=O)c2cnn3c2NC(c2ccc4c(c2)OCO4)CC3C(F)(F)F)cc1 (stereo not drawn)	i	68	i	i	i	i
Cc1ncc(CO)c(/C=N/NC(=O)c2ccc(Cl)cc2O)c1O	i	60	i	i	i	32
O=C(Nc1ccccc1)C1CCCN1C(=O)NC1CCCCC1 (stereo not drawn)	i	i	i	i	nt	nt
COc1ccc(CN2CCNC(=O)C2CC(=O)N(C)Cc2cnn(C)c2)c(C)c1C (stereo not drawn)	i	i	i	i	nt	nt
c1ccc(CNc2ccnc(-c3ccccc3)n2)cc1	i	i	i	i	nt	nt
CC1CCC(=NNc2nc3ccccc3[nH]2)CC1 (stereo not drawn)	i	i	i	i	nt	nt
CCOc1ccccc1-n1c(O)c(/C=C2\C=CC=N2)c(=O)[nH]c1=O	i	i	i	i	nt	nt
O=C(NCCOc1ccccc1)c1cccc(Nc2ccncn2)c1	i	81.2	i	i	i	i
CNS(=O)(=O)c1ccc(NC(=O)Nc2ccc([N+](=O)[O-])cc2)cc1	i	i	i	i	nt	nt
Clc1ccc(OCCCCN2CCNCC2)c(Br)c1	i	79.4	i	i	i	i
COc1ccc(C2=CC(c3ccc(C)cc3)n3ncnc3N2)cc1OC (stereo not drawn)	i	i	i	i	nt	nt
COc1cc(Nc2nc(Nc3ccc(C(F)(F)F)cc3)nc3c2ncn3-c2ccsc2)cc(OC)c1OC	i	i	i	i	nt	nt
COc1cc(OC)c(OC)cc1CN(CCCN(C)C)CCCN(C)C	i	54	i	i	i	i
O=CN1CCN(c2nc(-c3ccccc3)cs2)CC1	i	i	i	i	nt	nt
CS(=O)(=O)c1ccc2nc(NC(=O)/C=C/c3cccc([N+](=O)[O-])c3)sc2c1	i	80	i	i	i	i
COCc1cc(C)nc(SCCN(C)C)c1C#N	i	51	i	i	i	i
Cn1c(=O)c2c(nc3n2C(=O)CS3)n(C)c1=O	i	i	i	i	nt	nt
O=C1c2ccccc2-c2onc3c(N4CCOCC4)cc(NCCO)c1c23	i	i	i	i	nt	nt
C=CCc1cccc(Cl)c1OCCCN1CCNCC1	i	53	i	i	i	i
O=C(CC1S/C(=N/N=C2\CSC(=O)N2)NC1=O)Nc1ccc(F)cc1 (stereo not drawn)	i	61	i	i	49	99
COC(=O)c1sccc1NC(=S)Nc1ccc(F)cc1	i	i	i	i	nt	nt
O=C(NC1CCCC1)c1ccc(CS(=O)(=O)Cc2ccc(F)cc2)o1	i	i	i	i	nt	nt
OCCNCCCCOc1ccc(Cl)c(Cl)c1	i	58	i	i	i	i
CC(C)CN1CCN(Cc2cccc3nccnc23)CC1CCO (stereo not drawn)	i	i	i	i	nt	nt
Cc1cccc(/C=N/NC(=O)c2ccc(F)cc2)n1	i	i	i	i	nt	nt
C#CCn1cc(/C=C2/NC(=O)NC2=O)c2ccccc21	i	i	i	i	nt	nt
CCOc1cc(C2C(C(=O)OCCSCC)=C(C)NC3=C2C(=O)CC(c2ccc(Cl)cc2)C3)cc(Br)c1O (stereo not drawn)	i	i	i	i	nt	nt
Cc1nnc(CNC(=O)c2cnn(-c3ccccc3)c2C)o1	i	i	i	i	nt	nt
